Source: PubChem
Sampled rows, rich in hits. Any-hit rate of the full collection: about 14%.
FBPA Giardia inh: Giardia lamblia aldolase inhibition; purified Giardia FBPA; Potency, µM (highest dose often 59.6 µM), hits mostly inhibitors; 290,000 tested, 0.71% active; note: nearly all actives have a fitted effect of over 55% in size
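40 nM FBPA preincubated 10 min at RT with compound (up to 57.5 uM final), then substrate plus GAPDH/TPI/NAD/arsenate coupling and diaphorase/resazurin added. Fluorescence read after 20 min at RT, 525/598 nm.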
LmPK inh: inhibitors of Leishmania mexicana pyruvate kinase; Q27686; purified LmPK, Kinase-Glo ATP luminescence, 1 h; Potency, µM (doses to about 57.5 µM), hits mostly inhibitors; 290,000 tested, 0.37% active; AID 1721
Target sequence (Q27686 whole entry, looked up): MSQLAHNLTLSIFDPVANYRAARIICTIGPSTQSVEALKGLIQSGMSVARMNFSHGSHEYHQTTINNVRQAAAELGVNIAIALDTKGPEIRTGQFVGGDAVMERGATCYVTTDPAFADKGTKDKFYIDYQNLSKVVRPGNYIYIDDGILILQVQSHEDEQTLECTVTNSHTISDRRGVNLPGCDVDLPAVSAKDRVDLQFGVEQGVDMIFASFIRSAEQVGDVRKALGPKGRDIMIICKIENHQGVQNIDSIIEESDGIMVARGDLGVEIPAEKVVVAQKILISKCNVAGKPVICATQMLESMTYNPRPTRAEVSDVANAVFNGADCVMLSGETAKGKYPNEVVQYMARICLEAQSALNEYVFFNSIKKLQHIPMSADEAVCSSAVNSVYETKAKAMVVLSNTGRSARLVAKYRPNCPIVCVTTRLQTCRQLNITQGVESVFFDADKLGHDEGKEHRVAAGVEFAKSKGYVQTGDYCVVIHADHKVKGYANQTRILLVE
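Kinase-Glo luminescence read after 1 h RT reaction of 0.1 nM LmPK with 0.5 mM PEP and 0.1 mM ADP. Activity scaled between uninhibited and enzyme-free controls.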
Cycloheximide cs: counter-screen for Shiga toxin inhibitors: cycloheximide protein synthesis inhibition. 300,000 tested, 12% active. AID 2314. max response, %. cell reporter, cycloheximide protein synthesis inhibition counterscreen; in the data active = max response mostly above about 13%, no sharp cut-off; inactive = mostly below about 14%; note: read at 38.3 µM for the half of the compounds with a filed dose
Shiga toxin inh: Shiga toxin inhibition; Vero cells, Shiga toxin protein synthesis inhibition reporter; 290,000 tested, 9.2% active; inhibition, % at 38.7 µM; in the data active = inhibition mostly above about 28%, no sharp cut-off; inactive = mostly below about 43%
NS1 function inh: influenza NS1 inhibition; Potency, µM (top dose mostly 46.1 µM); 270,000 tested, 0.4% active; AID 2326; calls by dose curve; note: actives are rising curves; nearly all actives have a fitted effect of over 50% in size
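In this qHTS, NS1 from influenza A is expressed in budding yeast, where it slows growth. Cells are switched from glucose to 2% galactose medium (pH 6.0, -URA), treated with compound, and growth recovery is read at OD600.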
A number is an active result; n = inactive; u = inconclusive; x = not tested or not shown. Unless noted, calls come from the whole dose curve; as a rule, active = well fitted curve in the direction sought with a large enough effect; inconclusive = small, poorly fitted or top-dose-only effect, or another doubt; inactive = no such curve, though single readings can be large; an effect the other way counts as inactive or inconclusive.

SMILES	FBPA Giardia inh	LmPK inh	Cycloheximide cs	Shiga toxin inh	NS1 function inh
Cc1ccc(C(=O)CC(=O)c2cc(Cl)ccc2O)cc1	n	n	35	121	n
N#Cc1nc(-c2cccs2)oc1N1CCN(c2ccccc2)CC1	n	n	n	n	u
O=c1oc(-c2ccc(C(F)(F)F)cc2)nn1Cc1cc(Cl)ccc1O	n	x	n	n	x
Cc1ccc2c(c1)c(C)c(C)n2CC(O)Cn1nnc2ccccc21 (centres undefined)	n	n	30	n	n
O=Nc1c(-c2ccccc2)cc2ccccn12	n	n	48.2	130.0	n
NC(=O)c1nsc(C(=O)N(c2ccc(F)cc2)C(C(=O)NC2CCCC2)c2ccncc2)c1N (centres undefined)	n	n	n	n	n
O=C1N[C@@H]2[C@H](CCCCC(=O)Oc3ccc([N+](=O)[O-])cc3)SC[C@H]2N1	n	x	n	n	x
CCOC(=O)c1nnc2cc(-c3ccc(Br)cc3)nn2c1C	n	n	n	n	n
CC(C)[C@@H](Br)C(=O)NCC(=O)O	x	x	x	x	n
COc1ccc(-c2nc3cnc(N(C)C)nc3n(C[C@H]3CCCO3)c2=O)cc1	n	x	x	x	x
O=C(NCCC1=CCCCC1)c1ccc([N+](=O)[O-])cc1	n	n	75.1	131.1	n
CC(C)c1ccc(NC(=O)[C@H](NC(=O)[C@@H]2Cc3ccccc3CN2)c2ccccc2)cc1	x	n	34	n	n
COc1ccc2c(c1)CCc1cnc(N)nc1-2	n	n	11.8	n	n
N#C/C(=C/Nc1ccccc1)c1ccsc1	u	n	27	42	n
COc1ccc(NC(=O)Nc2ccccc2F)c([N+](=O)[O-])c1	n	n	26	69	n
O=C(/C=C/c1cccs1)N1CCN(c2ccc(F)cc2)CC1	n	n	n	n	n
O=C(Nc1cccc(Cl)c1)c1ccc(OC(=S)N2CCOCC2)cc1	n	n	39	103	x
Cc1cc(SCC(=O)NN=C2CCN(C(C)C)CC2)c(C)cc1Br	n	n	n	n	n
COc1cc(SC)ccc1C(=O)Nc1nc2ccccc2[nH]1	n	n	n	n	n
NC(=O)c1nsc(C(=O)N(c2ccccc2)C(C(=O)NC2CCCCC2)c2ccc(O)cc2)c1N (centres undefined)	n	n	n	n	n
Cc1cc(OCc2cc(C(=O)N3CCN(CC4CC4)CC3)no2)cc(C)c1Cl	x	n	n	n	n
Oc1ccc(Br)cc1C1C=C(c2ccc3c(c2)OCO3)NC(c2cccc(F)c2)N1 (centres undefined)	x	x	34	n	x
C=CCNC(=O)N1CCCC(N2CCN(c3ccccc3OC)CC2)C1 (centres undefined)	n	n	n	n	n
c1ccc2c(c1)nnn1c3ccccc3nc21	n	10µM	34.4	79.7	n
CCCCC(=O)c1ccc(O)cc1	n	n	15	n	n
SMILES	FBPA Giardia inh	LmPK inh	Cycloheximide cs	Shiga toxin inh	NS1 function inh
Cc1ccnc(NC(=O)CCNC(=O)c2ccc(Cl)cc2)c1	x	n	n	n	n
COc1ccc(-c2cccc(-c3cc(=O)oc4cc5c(cc34)OCO5)c2)cc1	n	x	29.6	n	x
O=C1CCS/C(=N\N=C\c2ccc(Cl)cc2Cl)N1	n	n	16	n	n
O=C(/C=C/c1ccccc1)N1CCCN(C(=O)/C=C/c2ccccc2)CC1	n	n	n	n	n
Cc1ccc(-n2c(SCC(=O)N(C)C)nnc2-c2ccco2)cc1	n	n	n	n	u
CC(C)(C)c1ccc(COn2c(=O)c(-c3ccco3)[n+]([O-])c3ccccc32)cc1	n	n	19	n	n
Cc1c(C(=O)Nc2ccccc2F)sc2ncn(CC(=O)N3CCCCC3)c(=O)c12	n	n	n	n	n
CCc1cccc(C)c1Nc1nc2ccccc2n2cnnc12	n	n	n	n	n
CC1CCC2C(C1)OS(=O)(=O)NC2(C)C (centres undefined)	n	n	n	n	n
Cc1nc(Nc2cccc(Cl)c2)c2oc3ccccc3c2n1	n	n	20.2	30.9	n
O=C(c1cc2ccccc2oc1=O)N(Cc1cccc(Br)c1)C1CCS(=O)(=O)C1 (centres undefined)	n	n	15.4	n	n
CCN(CC)C(=O)Oc1ccc2c(=O)c(-c3ccc(OC)cc3)coc2c1	n	n	45	83	n
c1ccc2sc(SCN(C3CCCCC3)C3CCCCC3)nc2c1	x	x	x	x	n
CC1(C)CC2CC(C)(CN2/C=C2/CCCCC2=O)C1 (centres undefined)	n	n	n	n	n
COc1nc(NCc2cccnc2)nc(NC2CCCCC2)n1	n	n	71.3	34.8	n
COc1ccc(C2CC(c3ccc(C)o3)=NN2C(C)=O)cc1 (centres undefined)	n	n	21	97	n
CC1(C)OC(=O)C=C[C@@]2(C)C1C[C@@H](O)[C@]1(C)C2CC[C@@]2(C)C(c3ccoc3)OC(=O)[C@H]3O[C@]321 (some centres undefined)	n	x	x	x	x
c1cc(CSc2ncnc3nc[nH]c23)ccn1	x	x	x	x	n
